Data on two compounds can be found in PubChem BioAssay (NCATS).

Results filed as inconclusive are left out. This is one part of the list. Activity calls are given as the source filed them. Unless noted, calls come from the whole dose curve; as a rule, active = well fitted curve in the direction sought with a large enough effect; inconclusive = small, poorly fitted or top-dose-only effect, or another doubt; inactive = no such curve, though single readings can be large; an effect the other way counts as inactive or inconclusive.

Experiment [1] in a line: S16 Schwann cell viability assay (CellTiter-Glo assay) (AID 624031).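 Note: native untransfected S16 rat Schwann cells; cellular ATP luminescence as a viability measure; nearly all actives have a fitted effect of over 70% in size.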 The gist of the method:
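Parental S16 cells, 24 h compound, 37 °C. ATP-luminescence viability; DMSO = 0% activity, empty wells as reference; curves classified by fit quality and efficacy.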

Experiment [2] in a line: S16 Schwann cell PMP22 intronic element firefly luciferase assay (AID 624032). Note: nearly all actives have a fitted effect of over 30% in size. The gist of the method: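 Rat S16 Schwann cells stably carrying firefly luciferase driven by a PMP22 intronic element, in 10% FBS, treated 24 h at 37 C. ONE-Glo luminescence normalized to PTC124 control and DMSO (0%); curves classed by r2, magnitude and activity.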
Experiment [3] in a line: S16 Schwann cell PMP22 intronic element beta-lactamase assay (AID 624044; calls by dose curve; note: nearly all actives have a fitted effect of over 15% in size). The gist of the method:
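Rat S16 Schwann cells with beta-Lac driven by a PMP22 intronic element, compound-treated 24 h at 37 °C. LiveBLAzer FRET B/G read: 460 nm normalized to potassium clavulanate vs DMSO; 535 nm FRET as viability; concentration-effect curves classified.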

Experiment [4] relates to 7G8. Description: qHTS profiling for inhibitors of Plasmodium falciparum proliferation (AID 504749). Note: nearly all actives have a fitted effect of over 60% in size. Note: potency is the fitted concentration of half-maximal effect. As to conditions: P. falciparum in erythrocytes, SYBR Green DNA, 72 h; series mostly up to 28.7 µM. The gist of the method: (§1)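 P. falciparum-infected erythrocytes (0.3% parasitemia, 2.5% hematocrit) incubated with compound 72 h at 37 C, 5% CO2. Parasite DNA detected by SYBR Green after lysis, overnight at room temperature; normalised to 0.29 uM artemisinin and DMSO.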
(Quantitative high-throughput screening tests each substance at several concentrations.)

In experiment [5] the test system is AA1029. Described as above. As to conditions: P. falciparum in erythrocytes, SYBR Green DNA, 72 h; series mostly up to 28.7 µM. The gist of the method:
as §1

Experiment [6] relates to CP211. The experiment is described as above. As to conditions: P. falciparum in erythrocytes, SYBR Green DNA, 72 h; series mostly up to 28.7 µM. The gist of the method: as §1
Experiment [7] has as its system CP215. Described as above. As to conditions: P. falciparum in erythrocytes, SYBR Green DNA, 72 h; series mostly up to 28.7 µM. The gist of the method:
as §1

In experiment [8] the test system is CP291. Described as above. As to conditions: P. falciparum in erythrocytes, SYBR Green DNA, 72 h; series mostly up to 28.7 µM. The gist of the method: as §1
Experiment [9] deals with CP297. Described as above. As to conditions: P. falciparum in erythrocytes, SYBR Green DNA, 72 h; series mostly up to 28.7 µM. The gist of the method: as §1
Experiment [10] relates to CP315. Described as above. As to conditions: P. falciparum in erythrocytes, SYBR Green DNA, 72 h; series mostly up to 28.7 µM. The gist of the method:
as §1

The test system of experiment [11] is CP335. Described as above. As to conditions: P. falciparum in erythrocytes, SYBR Green DNA, 72 h; series mostly up to 28.7 µM. The gist of the method: as §1
Experiment [12] deals with DIV17. The experiment is described as above. As to conditions: P. falciparum in erythrocytes, SYBR Green DNA, 72 h; series mostly up to 28.7 µM. The gist of the method: as §1
Experiment [13] has as its system Dd2. Described as above. As to conditions: P. falciparum in erythrocytes, SYBR Green DNA, 72 h; series mostly up to 28.7 µM. The gist of the method: as §1
Experiment [14] relates to FAB9. Described as above. As to conditions: P. falciparum in erythrocytes, SYBR Green DNA, 72 h; series mostly up to 28.7 µM. The gist of the method: as §1
The test system of experiment [15] is GB4. The description is as above. As to conditions: P. falciparum in erythrocytes, SYBR Green DNA, 72 h; series mostly up to 28.7 µM. The gist of the method: as §1
Experiment [16] has as its system ICS. The description is as above. As to conditions: P. falciparum in erythrocytes, SYBR Green DNA, 72 h; series mostly up to 28.7 µM. The gist of the method:
as §1

The subject of experiment [17] is JCK. The description is as above. As to conditions: P. falciparum in erythrocytes, SYBR Green DNA, 72 h; series mostly up to 28.7 µM. The gist of the method:
as §1

Experiment [18] concerns the target DNA polymerase iota (Homo sapiens) (UniProt Q9UNA4). The experiment is described as follows: qHTS for Inhibitors of Polymerase Iota: Confirmatory Assay for Cherry-picked Compounds (AID 720496). Note: potency is the fitted concentration of half-maximal effect. As to conditions: Pol iota primer extension, TAMRA/BHQ fluorescence. The gist of the method:
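Recombinant human Pol iota (10 nM) was preincubated with compound for 15 min at room temperature, then 50 nM final primer/template substrate was added; the substrate carried a TAMRA-labeled reporter strand and a BHQ-2-quenched template. Fluorescence was read at 0 and 10 min.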

Experiment [19] addresses Bifunctional 3'-5' exonuclease/ATP-dependent helicase WRN (Homo sapiens) (UniProt Q14191). Description: qHTS for Inhibitors of WRN Helicase: Confirmatory Assay for Cherry-picked Compounds. (AID 720497). Note: potency is the fitted concentration of half-maximal effect; nearly all actives have a fitted effect of over 65% in size. As to conditions: WRN helicase DNA unwinding, fluorescence kinetic. The gist of the method: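 Confirmatory retest of cherry-picked hits in 1536-well format. Enzyme (20 nM final) sat with compound for 15 min at room temperature before forked duplex substrate (100 nM) and ATP (2 mM) were added, and unwinding was followed kinetically by red fluorescence.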

Experiment [20] in a line: qHTS for Inhibitors of WRN Helicase: Thiazole Orange DNA Binding Counterscreen (AID 720499).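 Note: drop in dye fluorescence marks compound binding to DNA; nearly all actives have a fitted effect of over 60% in size.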 The gist of the method: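 Fluorescence at 530 nm (excitation 480 nm) is measured after compounds incubate 15 min at room temperature with unlabeled DNA (50 nM) bound to thiazole orange (100 nM). Decreased signal indicates nonspecific DNA binding.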

Chain of DNA polymerase iota (Homo sapiens) (Q9UNA4 whole entry, looked up): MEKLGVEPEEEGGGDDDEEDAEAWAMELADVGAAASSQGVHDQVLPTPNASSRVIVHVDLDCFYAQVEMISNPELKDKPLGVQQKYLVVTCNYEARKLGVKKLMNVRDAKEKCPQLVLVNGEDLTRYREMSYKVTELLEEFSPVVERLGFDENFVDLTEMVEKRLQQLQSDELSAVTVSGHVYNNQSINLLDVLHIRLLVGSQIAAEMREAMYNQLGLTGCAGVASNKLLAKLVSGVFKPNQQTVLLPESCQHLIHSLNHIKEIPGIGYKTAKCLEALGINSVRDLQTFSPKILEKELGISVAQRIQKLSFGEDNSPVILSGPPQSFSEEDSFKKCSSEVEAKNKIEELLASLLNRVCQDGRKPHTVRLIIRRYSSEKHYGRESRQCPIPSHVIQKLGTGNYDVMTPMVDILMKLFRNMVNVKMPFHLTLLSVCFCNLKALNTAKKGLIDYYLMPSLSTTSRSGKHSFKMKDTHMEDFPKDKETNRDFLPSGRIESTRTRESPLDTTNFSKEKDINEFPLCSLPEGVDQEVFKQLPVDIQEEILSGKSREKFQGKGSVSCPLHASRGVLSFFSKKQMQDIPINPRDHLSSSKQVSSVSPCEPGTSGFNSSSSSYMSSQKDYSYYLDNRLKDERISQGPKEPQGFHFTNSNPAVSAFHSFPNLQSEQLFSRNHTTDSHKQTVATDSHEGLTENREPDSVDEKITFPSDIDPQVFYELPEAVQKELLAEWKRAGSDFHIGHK
Chain of Bifunctional 3'-5' exonuclease/ATP-dependent helicase WRN (Homo sapiens) (Q14191 whole entry, looked up): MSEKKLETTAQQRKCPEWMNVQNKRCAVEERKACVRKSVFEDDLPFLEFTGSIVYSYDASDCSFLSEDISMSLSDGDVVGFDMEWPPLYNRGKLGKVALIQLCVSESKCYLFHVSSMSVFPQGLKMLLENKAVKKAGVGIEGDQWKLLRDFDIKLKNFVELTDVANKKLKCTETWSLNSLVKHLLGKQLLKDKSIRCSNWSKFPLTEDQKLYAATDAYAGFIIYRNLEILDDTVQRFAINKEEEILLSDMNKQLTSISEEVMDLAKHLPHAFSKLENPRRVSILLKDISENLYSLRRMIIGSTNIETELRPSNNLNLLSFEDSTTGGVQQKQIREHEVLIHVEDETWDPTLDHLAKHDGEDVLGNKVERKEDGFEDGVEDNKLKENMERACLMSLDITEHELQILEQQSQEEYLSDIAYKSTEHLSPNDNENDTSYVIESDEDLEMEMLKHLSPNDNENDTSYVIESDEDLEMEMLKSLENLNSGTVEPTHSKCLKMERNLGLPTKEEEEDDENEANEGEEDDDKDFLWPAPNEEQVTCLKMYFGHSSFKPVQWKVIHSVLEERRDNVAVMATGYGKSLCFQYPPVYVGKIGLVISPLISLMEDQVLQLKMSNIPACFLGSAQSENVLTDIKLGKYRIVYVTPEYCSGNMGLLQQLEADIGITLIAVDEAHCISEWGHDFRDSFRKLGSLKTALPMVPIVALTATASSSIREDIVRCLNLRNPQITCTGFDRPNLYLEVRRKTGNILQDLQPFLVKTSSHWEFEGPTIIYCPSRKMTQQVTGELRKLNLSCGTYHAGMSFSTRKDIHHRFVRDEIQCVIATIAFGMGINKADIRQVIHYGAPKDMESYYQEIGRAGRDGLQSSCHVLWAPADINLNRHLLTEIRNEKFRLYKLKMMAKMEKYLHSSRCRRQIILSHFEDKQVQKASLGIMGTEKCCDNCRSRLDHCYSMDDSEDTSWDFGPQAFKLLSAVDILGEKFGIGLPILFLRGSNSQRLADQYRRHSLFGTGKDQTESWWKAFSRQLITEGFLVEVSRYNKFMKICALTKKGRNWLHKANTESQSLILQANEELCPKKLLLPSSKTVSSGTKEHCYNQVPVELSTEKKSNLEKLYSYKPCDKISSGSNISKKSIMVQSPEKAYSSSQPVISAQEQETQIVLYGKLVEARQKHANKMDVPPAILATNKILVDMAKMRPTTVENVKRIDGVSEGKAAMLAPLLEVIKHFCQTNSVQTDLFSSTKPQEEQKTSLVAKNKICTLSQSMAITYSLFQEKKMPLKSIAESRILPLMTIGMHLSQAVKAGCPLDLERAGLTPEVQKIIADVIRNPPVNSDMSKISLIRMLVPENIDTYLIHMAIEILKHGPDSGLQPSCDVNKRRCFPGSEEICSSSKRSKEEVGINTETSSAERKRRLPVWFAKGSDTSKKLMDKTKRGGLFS

Take `C=C1CC[C@H](O)C/C1=C/C=C1\CCC[C@]2(C)[C@@H]([C@H](C)CCCC(C)C)CC[C@@H]12`: the Potency entry in experiment [1], in experiment [2], in experiment [5], in experiment [6], in experiment [7] and in experiment [8] was “inactive” throughout. Besides, the Potency entry in experiment [9], in experiment [10], in [11], in [12], in [14] and in [15] was “inactive” each time. For the same compound, the Potency result in experiment [17] is “inactive”. Further, in experiment [3], the compound was classed as inactive. The Potency is 11.2 µM (active) in [4], 12.6 µM (active) in experiment [13] and 10 µM (active) in experiment [16].

For the compound `N#Cc1ccccc1CN1C(=O)S/C(=C/c2cccn2-c2cccc(C(=O)O)c2)C1=O`, the Potency is 67 µM (active) in [18] and 21.5 µM (active) in experiment [19]. The compound was called inactive in experiment [20].
